Measurements as given in PubChem BioAssay AID1159580 (chemical genetic matrix, 2015).
About 2,000 (36%) of roughly 5,500 compounds were called active. Another 18% or so got no clear call; they are omitted. No stated cut-off is given here; in the data, active means normalized growth mostly below about 0.91 (no sharp cut-off); inconclusive means no clear call, values can overlap the other calls; inactive means mostly above about 0.92. The list shows a part of the results.

Test: chemical genetic growth profiling, strain panel (AID 1159580);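 further: tested at 20 µM; growth read once vehicle control cultures reached saturation at 30 °C; 1 = growth at the plate median or of vehicle wells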
Conditions: growth OD

Measured: normalized growth

CO[C@@]12[C@@H]3NC3CN1C1=C(C(=O)C(N)=C(C)C1=O)[C@@H]2COC(N)=O (some centres not stated)
inactive: S. cerevisiae deletion strains, locus YJR075W, strain HOC1, stronger effect = lower value 0.995 | S. cerevisiae deletion strains, locus YKL009W, strain mrt4, stronger effect = lower value 0.964 | S. cerevisiae deletion strains, locus YKL068W, stronger effect = lower value 0.984 | S. cerevisiae deletion strains, locus YKL085W, strain MDH1 (second series), stronger effect = lower value 0.983 | S. cerevisiae deletion strains, locus YKL085W, strain MDH1, stronger effect = lower value 0.983 | S. cerevisiae deletion strains, locus YKL160W, strain elf1, stronger effect = lower value 0.974 | S. cerevisiae deletion strains, locus YKL190W, strain CNB1, stronger effect = lower value 1 | S. cerevisiae deletion strains, locus YKR001C, strain vps1, stronger effect = lower value 0.982 | S. cerevisiae deletion strains, locus YKR026C, strain gcn3, stronger effect = lower value 0.964 | S. cerevisiae deletion strains, locus YKR091W, strain srl3, stronger effect = lower value 0.959 | S. cerevisiae deletion strains, locus YLL001W, strain dnm1, stronger effect = lower value 0.929 | S. cerevisiae deletion strains, locus YLL026W, stronger effect = lower value 0.977 | S. cerevisiae deletion strains, locus YLL041C, strain sdh2, stronger effect = lower value 0.977 | S. cerevisiae deletion strains, locus YLR027C, strain aat2, stronger effect = lower value 0.953 | S. cerevisiae deletion strains, locus YLR039C, strain RIC1, stronger effect = lower value 1.01 | S. cerevisiae deletion strains, locus YLR058C, strain SHM2, stronger effect = lower value 0.999 | S. cerevisiae deletion strains, locus YLR102C, strain apc9, stronger effect = lower value 0.986 | S. cerevisiae deletion strains, locus YLR113W, strain HOG1, stronger effect = lower value 0.973 | S. cerevisiae deletion strains, locus YLR221C, strain rsa3, stronger effect = lower value 1.01 | S. cerevisiae deletion strains, locus YLR258W, strain gsy2, stronger effect = lower value 0.992 | S. cerevisiae deletion strains, locus YLR262C, strain YPT6 (second series), stronger effect = lower value 0.938 | S. cerevisiae deletion strains, locus YLR262C, strain YPT6, stronger effect = lower value 0.947 | S. cerevisiae deletion strains, locus YLR268W, strain sec22, stronger effect = lower value 1.01 | S. cerevisiae deletion strains, locus YLR320W, strain mms22, stronger effect = lower value 1.01 | S. cerevisiae deletion strains, locus YLR330W, strain CHS5, stronger effect = lower value 0.987 | S. cerevisiae deletion strains, locus YLR342W, strain FKS1 (second series), stronger effect = lower value 1 | S. cerevisiae deletion strains, locus YLR342W, strain FKS1, stronger effect = lower value 0.952 | S. cerevisiae deletion strains, locus YLR357W, strain rsc2, stronger effect = lower value 0.961 | S. cerevisiae deletion strains, locus YLR370C, strain arc18, stronger effect = lower value 0.96 | S. cerevisiae deletion strains, locus YLR371W, strain rom2, stronger effect = lower value 0.961 | S. cerevisiae deletion strains, locus YLR384C, strain iki3, stronger effect = lower value 0.953 | S. cerevisiae deletion strains, locus YLR418C, strain cdc73, stronger effect = lower value 1.05 | S. cerevisiae deletion strains, locus YML016C, strain PPZ1, stronger effect = lower value 1 | S. cerevisiae deletion strains, locus YML032C, strain rad52, stronger effect = lower value 0.96 | S. cerevisiae deletion strains, locus YML120C, strain ndi1, stronger effect = lower value 0.94 | S. cerevisiae deletion strains, locus YML124C, strain tub3, stronger effect = lower value 0.979 | S. cerevisiae deletion strains, locus YMR058W, strain fet3, stronger effect = lower value 0.942 | S. cerevisiae deletion strains, locus YMR078C, strain ctf18, stronger effect = lower value 0.975 | S. cerevisiae deletion strains, locus YMR125W, strain sto1, stronger effect = lower value 0.982 | S. cerevisiae deletion strains, locus YMR129W, stronger effect = lower value 0.975 | S. cerevisiae deletion strains, locus YMR205C, strain PFK2, stronger effect = lower value 0.996 | S. cerevisiae deletion strains, locus YMR223W, strain ubp8, stronger effect = lower value 0.977 | S. cerevisiae deletion strains, locus YMR231W, strain pep5, stronger effect = lower value 0.949 | S. cerevisiae deletion strains, locus YMR263W, strain SAP30, stronger effect = lower value 1.01 | S. cerevisiae deletion strains, locus YMR307W, strain GAS1, stronger effect = lower value 1.02 | S. cerevisiae deletion strains, locus YNL067W, strain RPL9B, stronger effect = lower value 1.02 | S. cerevisiae deletion strains, locus YNL071W, strain lat1, stronger effect = lower value 0.971 | S. cerevisiae deletion strains, locus YNL128W, strain TEP1, stronger effect = lower value 1 | S. cerevisiae deletion strains, locus YNL153C, strain GIM3, stronger effect = lower value 1.03 | S. cerevisiae deletion strains, locus YNL183C, strain NPR1, stronger effect = lower value 0.94 | S. cerevisiae deletion strains, locus YNL209W, strain ssb2, stronger effect = lower value 0.972 | S. cerevisiae deletion strains, locus YNL233W, strain BNI4, stronger effect = lower value 1.05 | S. cerevisiae deletion strains, locus YNL248C, strain rpa49, stronger effect = lower value 0.99 | S. cerevisiae deletion strains, locus YNL250W, strain rad50, stronger effect = lower value 0.975 | S. cerevisiae deletion strains, locus YNL271C, strain bni1, stronger effect = lower value 0.979 | S. cerevisiae deletion strains, locus YNL298W, strain CLA4, stronger effect = lower value 0.978 | S. cerevisiae deletion strains, locus YNL307C, strain MCK1, stronger effect = lower value 0.979 | S. cerevisiae deletion strains, locus YNL322C, strain KRE1 (second series), stronger effect = lower value 0.945 | S. cerevisiae deletion strains, locus YNL322C, strain KRE1, stronger effect = lower value 0.997 | S. cerevisiae deletion strains, locus YNR049C, strain mso1, stronger effect = lower value 0.978 | S. cerevisiae deletion strains, locus YNR052C, strain pop2, stronger effect = lower value 0.96 | S. cerevisiae deletion strains, locus YOL006C, strain TOP1, stronger effect = lower value 1.04 | S. cerevisiae deletion strains, locus YOL012C, strain htz1 0.963 | S. cerevisiae deletion strains, locus YOL147C, strain pex11, stronger effect = lower value 0.984 | S. cerevisiae deletion strains, locus YOR001W, strain rrp6, stronger effect = lower value 0.946 | S. cerevisiae deletion strains, locus YOR061W, strain CKA2, stronger effect = lower value 1.01 | S. cerevisiae deletion strains, locus YOR069W, strain VPS5, stronger effect = lower value 1 | S. cerevisiae deletion strains, locus YOR070C, strain gyp1, stronger effect = lower value 0.993 | S. cerevisiae deletion strains, locus YOR080W, strain dia2, stronger effect = lower value 0.968 | S. cerevisiae deletion strains, locus YOR083W, strain WHI5, stronger effect = lower value 0.94 | S. cerevisiae deletion strains, locus YOR106W, strain vam3, stronger effect = lower value 0.929 | S. cerevisiae deletion strains, locus YOR136W, strain idh2, stronger effect = lower value 0.981 | S. cerevisiae deletion strains, locus YOR144C, strain elg1, stronger effect = lower value 0.985 | S. cerevisiae deletion strains, locus YOR184W, strain ser1, stronger effect = lower value 0.948 | S. cerevisiae deletion strains, locus YOR231W, strain MKK1, stronger effect = lower value 0.982 | S. cerevisiae deletion strains, locus YOR265W, strain rbl2, stronger effect = lower value 0.963 | S. cerevisiae deletion strains, locus YOR270C, strain vph1, stronger effect = lower value 1 | S. cerevisiae deletion strains, locus YOR290C, strain snf2, stronger effect = lower value 0.998 | S. cerevisiae deletion strains, locus YOR316C, strain cot1, stronger effect = lower value 0.994 | S. cerevisiae deletion strains, locus YPL051W, strain arl3, stronger effect = lower value 0.985 | S. cerevisiae deletion strains, locus YPL055C, strain LGE1, stronger effect = lower value 1.02 | S. cerevisiae deletion strains, locus YPL078C, strain atp4, stronger effect = lower value 0.921 | S. cerevisiae deletion strains, locus YPL106C, strain sse1, stronger effect = lower value 0.951 | S. cerevisiae deletion strains, locus YPL240C, strain hsp82, stronger effect = lower value 0.979 | S. cerevisiae deletion strains, locus YPL241C, strain CIN2, stronger effect = lower value 0.998 | S. cerevisiae deletion strains, locus YPL256C, strain CLN2, stronger effect = lower value 0.971 | S. cerevisiae deletion strains, locus YPR119W, strain clb2, stronger effect = lower value 0.995 | S. cerevisiae deletion strains, locus YPR141C, strain kar3, stronger effect = lower value 0.983 | S. cerevisiae deletion strains, locus YPR163C, strain tif3, stronger effect = lower value 0.966 | S. cerevisiae deletion strains, locus YPR167C, strain met16, stronger effect = lower value 0.987 | S. cerevisiae deletion strains, strain wtn01, stronger effect = lower value 1.02 | S. cerevisiae strains, strain wild type, stronger effect = lower value 0.997
